The values that follow come from PubChem BioAssay (NCI).

The test can be described thus: NCI Yeast Anticancer Drug Screen. Data for the sgs1 mgt1 strain (AID 161).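 Further: 0% = growth of cultures given vehicle only.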 The following applies: S. cerevisiae sgs1 mgt1 strain, active compounds read high. Here is the method: Growth inhibition of yeast strains with defined genetic alterations is measured as a screen for potential anti-cancer activity. Selected strains with alterations in DNA damage repair or cell cycle control were exposed to compounds and growth inhibition was measured relative to vehicle treated controls. The strain used in this assay is sgs1 mgt1

Setting [1] is: at 5.0 µM (retest, dose inferred, filed as 0.5).
The mark [2] stands for this setting: at 50.0 µM (retest, dose inferred, filed as 5.0).

Several values for one entry are separate records, joined by “and”; a condition that tells them apart may be missing. Equal values may be shown once. The panel holds about 79,000 compounds, 15% with a hit somewhere; the sample as a whole holds those more often. A number with no mark means an inactive call. Activity calls are given as the source filed them. No stated cut-off is given here; in the data, active means growth inhibition above about 70%; inactive means the rest.

Consider `Cc1nc(-c2cc3cc([N+](=O)[O-])ccc3oc2=O)cs1`, for which the growth inhibition was 13% under setting [1], 46% under setting [2] and 89.3% (active) (at 50.0 µM).
On the same counts, the results for `CC(=O)OCC(C)Cc1cc2c(cc1Br)OCO2` (configuration not stated) are 1%, 72% (active) and 91.3% (active).
On the same counts, the results for `CCCCN(CCCC)CCC(O)c1cc2c(Cl)cc(Cl)cc2c2cc(C(F)(F)F)ccc12` (configuration not stated) are 56%, 97% (active) and 86.5% (active).
Consider `Cc1csc(=S)n1OC(=O)NC1CCCCC1`, for which the growth inhibition is 32% under setting [1], 96% (active) under setting [2] and 93.5% (active) (at 50.0 µM).
On the same counts, the results for `CCCC/C=C/C(C)(C(=O)OCC)C(=O)OCC` are 0%, 51% and 37.6%.
Take `CCCC(=O)Oc1ccc(/C=N/NC(N)=S)nc1`: the growth inhibition is, setting by setting: under setting [1], -1%; under setting [2], 25%; (at 50.0 µM) 28.4%.
On the same counts, the results for `Oc1cccc2cc(Cl)cnc12` are -13%, 99% (active) and 91.7% (active).
In the same order, the values of `COC1CCC(O)C(/C=C/[N+](=O)[O-])C1` (configuration not stated) are 67%, 100% (active) and 98.2% (active).
Take `COc1oc(C(=O)NC2CCCCC2)c(-c2ccc(Cl)cc2)c1S(=O)(=O)c1ccccc1`: the growth inhibition is -10% under setting [1], 88% (active) under setting [2] and 78.2% (active) (at 50.0 µM).
On the same counts, the results for `COc1cc(C2c3cc4c(cc3OC(OC(C)=O)C2C)OCO4)cc(OC)c1OC` (configuration not stated) are -8%, 29% and -4.55%.
For `Nc1ccc2c(c1)C(=O)c1ccc(F)cc1-2`, the growth inhibition is -6% under setting [1], 32% under setting [2] and 9.55% (at 50.0 µM).
On the same counts, the results for `CN(C)CCNC(=O)c1cccc2c1Oc1c(cccc1[N+](=O)[O-])O2` are 11%, 16% and 11.5%.
As to `CC1=CC(=C(c2ccc(N)cc2)c2ccc(N)cc2)C=CC1=N`, the growth inhibition was 15% and 2% under setting [1]; 30% and 50% under setting [2]; 59.5% and 48.1% (at 50.0 µM).
On to `Cc1c2ccnc(C(=O)NCCN(C)C)c2cc2c3cc(O)ccc3n(C)c12`, for which the growth inhibition runs as follows: under setting [1], -4%; under setting [2], 8%; (at 50.0 µM) 13.3%.
